A selection: hits, their analogues and other compounds. The true share with any hit is near 18%.
TDP1 cell CPT = growth inhibition of DT40 Tdp1-/-;hTDP1 cells with camptothecin (screen for TDP1 inhibitors); chicken DT40 Tdp1-/-;hTDP1 cells + 20 nM CPT, ATP luminescence, 48 h; AID 686979; Potency, µM (highest dose often 46.2 µM), for the others: top-dose activity change, negative = growth inhibition, usual class: inhibitors; 12% of 420,000 active; further: potency means the concentration at half of the fitted maximal effect; on the % scale 0 is the no-effect control and ±100 the full control effect; nearly all actives have a fitted effect of over 55% in size
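Chicken DT40 Tdp1-/- cells stably complemented with human TDP1 were seeded at 400 cells/well in medium containing 20 nM camptothecin, exposed to pin-transferred compounds, and grown at 37 °C for at least 48 hr. Viability was read as ATP luminescence.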
TDP1 cell noCPT = qHTS for Inhibitors of human tyrosyl-DNA phosphodiesterase 1 (TDP1): qHTS in cells in absence of CPT; DT40 Tdp1-/- hTDP1 cells, no CPT, ATP luminescence, 48 h; Potency, µM (titrated, usually from 46.2 µM), without a hit: at the top dose activity change, negative = growth inhibition, usual class: inhibitors; 15% of 420,000 active; further: potency means the concentration at half of the fitted maximal effect; on the % scale 0 is the no-effect control and ±100 the full control effect; nearly all actives have a fitted effect of over 55% in size
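Luminescent ATP content (CellTiter-Glo) served as the growth readout. Knockout chicken DT40 cells expressing human TDP1 were exposed to compounds without camptothecin for a minimum 48 hr at 37 °C.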
TDP1 block = inhibitors of human tyrosyl-DNA phosphodiesterase TDP1. Q9NUW8. 0.28% of 350,000 active. recombinant TDP1, AlphaScreen DNA substrate cleavage. Potency, µM (top dose mostly 130 µM), without a hit: at the highest dose activity change, negative = inhibition, most hits filed as inhibitors; further: potency means the concentration at half of the fitted maximal effect; on the % scale 0 is the no-effect control and ±100 the full control effect; nearly all actives have a fitted effect of over 40% in size
Target sequence (Q9NUW8 whole entry, looked up): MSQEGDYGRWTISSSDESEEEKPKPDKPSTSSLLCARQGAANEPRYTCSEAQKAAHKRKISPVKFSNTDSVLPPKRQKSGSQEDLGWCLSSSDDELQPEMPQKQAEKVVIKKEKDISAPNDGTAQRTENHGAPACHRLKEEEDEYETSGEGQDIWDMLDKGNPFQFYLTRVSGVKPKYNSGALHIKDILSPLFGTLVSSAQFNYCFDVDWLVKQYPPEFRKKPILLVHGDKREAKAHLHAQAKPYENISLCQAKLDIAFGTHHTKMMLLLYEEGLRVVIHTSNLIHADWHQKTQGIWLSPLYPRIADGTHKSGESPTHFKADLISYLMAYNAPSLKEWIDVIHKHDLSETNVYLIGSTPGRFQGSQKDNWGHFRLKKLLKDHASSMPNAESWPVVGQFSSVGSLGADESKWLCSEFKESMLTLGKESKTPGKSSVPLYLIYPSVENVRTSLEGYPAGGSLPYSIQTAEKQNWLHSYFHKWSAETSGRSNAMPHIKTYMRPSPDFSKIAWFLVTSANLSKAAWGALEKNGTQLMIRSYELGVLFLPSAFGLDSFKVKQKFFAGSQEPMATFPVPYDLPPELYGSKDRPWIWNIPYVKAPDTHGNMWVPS
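Steps: enzyme plus compound, 15 min RT; add biotin/phosphotyrosine-FITC oligonucleotide (15 nM final), react 5 min; add donor/acceptor beads (10 ug/ml final), 10 min; read AlphaScreen. Tdp1 at 1 nM final.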
TGFb inhibitor = blocks TGF-b signaling; AID 588855; HepG2 CAGA-GFP TGF-b/SMAD3 reporter, GFP fluorescence, 18 h; TGF-beta stimulated, 500 pg/mL final; Potency, µM (highest dose often 46.1 µM), for inactives: at the top dose activity, negative = inhibition, actives largely listed as inhibitors; 1.2% of 410,000 active; further: potency means the concentration at half of the fitted maximal effect; on the % scale 0 is the no-effect control and ±100 the full control effect; nearly all actives have a fitted effect of over 65% in size
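Read-out: total well GFP (ex488/em500-530) summed from mean per-cell fluorescence. Cells: HEPG2 CAGA-GFP, 1% FBS DMEM, 18 h at 37 degrees C with 500 pg/mL final TGF-beta. Unstimulated wells served as the full-inhibition control; stimulated DMSO wells = 0%.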
IL-1B inflam inh = inflammasome signaling inhibition, IL-1 beta readout. activity change, % at 57.5 µM. 4.7% of 360,000 active. THP-1 LPS/ATP IL-1B secretion, AlphaLISA, 16 h; stronger effect = lower value. AID 743279; in the data active means activity change below about -50%; inconclusive means mostly about -30% to -49%; further: on the % scale 0 is the no-effect control and ±100 the full control effect
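THP-1 cells pretreated 1 hr with compounds (up to 57.5 uM final), then stimulated with LPS (250 ng/mL final) plus ATP (1.25 mM final); secreted IL-1B measured by AlphaLISA after 16 hr, decreased signal indicating inhibition.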
HepG2 viability = HepG2 cytotoxicity, counter-screen for TGF-b inhibitors. 0.76% of 410,000 active. AID 588856. Potency, µM (highest dose often 46.1 µM), for the others: top-dose activity change, negative = cytotoxicity, hits mostly cytotoxic. HepG2 CAGA-GFP viability, ATP luminescence, 18 h; further: potency means the concentration at half of the fitted maximal effect
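CellTiter-Glo luminescence gave cytotoxicity after 18 hours at 37 degrees C. The cells were HepG2 CAGA-GFP in 1% FBS DMEM, stimulated with 500 pg/mL TGF-beta after compound addition. %Activity was normalised to no-cell wells (complete cell-killing) and DMSO (no toxicity), and curves were fitted and classified.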
* marks the source's active call; other numbers are inactive results; i = inactive; ? = inconclusive; nt = not tested or not shown; [ ] = dose if it differs, or a comment. Unless noted, the call rests on the fitted dose curve; in most records, active means well fitted curve in the direction sought with a large enough effect; inconclusive means small, poorly fitted or top-dose-only effect, or another doubt; inactive means no such curve, though single readings can be large; an effect the other way counts as inactive or inconclusive.

SMILES	TDP1 cell CPT	TDP1 cell noCPT	TDP1 block	TGFb inhibitor	IL-1B inflam inh	HepG2 viability
COC(=O)C1=C(C)N(Cc2ccccc2)C(=NCc2ccco2)N[C@H]1c1cccc(F)c1	12µM*	18µM*	1%	-18%	?	-39%
COc1ccc(C2C(C(C)=O)=C(C)Nc3ncnn32)cc1 (stereo unspecified)	17%	1%	nt	1%	17	11%
COc1cccc(-c2ccc3ncnc(NCc4ccccc4)c3c2)c1	?	21µM*	nt	nt	nt	nt
Cc1ccnc(NC(=O)c2ccc([N+](=O)[O-])s2)c1	16µM*	?	5%	13µM*	-11	-104%
CCc1ccc(NC(=O)CSc2nccn2-c2ccc(F)cc2)cc1	?	-18%	8%	-36%	nt	-30%
CCCCCCCCCC1(CC(=O)OCC)SCCN1C(N)=O (stereo unspecified)	?	15µM*	nt	-26%	0	-47%
COc1ccc(N(C)S(=O)(=O)c2cccc(C(=O)Nc3ccc(N4CCOCC4)cc3)c2)cc1	18µM*	23µM*	6%	-1%	-13	2%
COc1cccc(NC(=S)NC(C)c2ccc(OC)c(OC)c2)c1 (stereo unspecified)	-7%	-17%	-3%	-2%	0	18%
O=c1c(O)c(-c2ccc(O[C@@H]3O[C@H](CO)[C@@H](O)[C@H](O)[C@H]3O)c(O)c2)oc2cc(O)cc(O)c12	nt	nt	8%	nt	nt	nt
COc1ccc(N2C(=O)CC(N3CCC(c4nc5ccccc5[nH]4)CC3)C2=O)cc1 (stereo unspecified)	?	?	4%	0%	13	-22%
CC(C)NC(=O)N(C)C[C@@H]1OCc2cnnn2CCCC(=O)N([C@@H](C)CO)C[C@H]1C	2%	-8%	nt	16%	11	-4%
CC1CCN(C(=S)NC(=O)c2cccs2)CC1	?	?	1%	-5%	33	-5%
O=c1ccn([C@@H]2O[C@H](CNS(=O)(=O)C3CC3)[C@@H](O)[C@H]2O)c(=O)[nH]1	3%	0%	nt	?	0	-35%
CCCCOc1ccc(C(=O)NCC(c2ccc(Cl)cc2)N2CCOCC2)cc1 (stereo unspecified)	15µM*	21µM*	-2%	?	nt	-21%
CCCCOc1ccccc1NC(=O)Cn1c(-c2cncs2)nc2ccccc21	23µM*	?	6%	-30%	nt	-16%
CC(C)C[C@H]1CN([C@@H](Cc2ccccc2)CN2CCC[C@@H]2CN2C(=O)C(=O)NC[C@@H]2Cc2ccccc2)C(=O)C(=O)N1CCc1ccccc1	16µM*	16µM*	nt	?	-67*	-91%
CCN(CC)CCNC(=O)c1ccc(NC(=O)c2cccc(S(=O)(=O)N3c4ccccc4CC3C)c2)cc1 (stereo unspecified)	?	-17%	7%	?	-3	10µM*
CC(C)n1nc(C(=O)NCc2ccc3c(c2)OCO3)c2ccccc2c1=O	16µM*	21µM*	6%	-22%	28	-6%
CC(=O)Nc1cc(C(=O)NCc2ccc(C)cc2)ccc1S(=O)(=O)c1ccc(Cl)cc1	?	16µM*	8%	-4%	nt	0%
CCc1ccccc1OC[C@@H](O)CN[C@H]1CCCc2ccccc21	16µM*	6µM*	11%[56.1 µM]	?	?	-104%
O=C(Cn1c(NCCO)nc2ccccc21)Nc1cccc(S(=O)(=O)N2CCCC2)c1	?	10µM*	1%	6%	22	-29%
O=C(Cc1ccc(S(=O)(=O)N2CCOCC2)s1)N(Cc1ccccc1)c1ccccc1	?	21µM*	-5%[0.505 µM]	?	-7	-3%
O=C(c1ccsc1)N1CCCC(N2CCN(c3cccc(Cl)c3)CC2)C1 (stereo unspecified)	?	-28%	3%	-10%	?	-10%
COCCN(C(=O)COC(=O)CCC(=O)c1ccc(C)cc1)c1c(N)n(Cc2ccccc2)c(=O)[nH]c1=O	-9%	-17%	0%	-2%	0	-8%
COc1cc(OC)cc(C(=O)NCC(=O)N2CCN(S(=O)(=O)c3ccccc3F)CC2)c1	-19%	3%	-1%	-1%	28	0%
SMILES	TDP1 cell CPT	TDP1 cell noCPT	TDP1 block	TGFb inhibitor	IL-1B inflam inh	HepG2 viability
CN(Cc1c(F)cccc1Cl)C(=O)C1CC(=O)N(CCc2ccccc2)C1 (stereo unspecified)	9%	-1%	2%	0%	45	4%
Cc1ncc(CO)c(CNc2ccc(Oc3ccccc3)cc2)c1O	13µM*	6.5µM*	nt	0%	4	-28%
COc1ccc(-c2nnn(CC(=O)N(Cc3ccccc3Cl)C(C(=O)NCC3CCCO3)c3ccco3)n2)cc1 (stereo unspecified)	?	18µM*	8%	?	5	-1%
CCN(CCO)C(=O)CC1C(=O)NCCN1Cc1c(F)cccc1Cl (stereo unspecified)	-10%	-10%	3%	-15%	-4	-20%
CC(=O)NC(C)(c1ccccc1)c1nc(/C=C/c2ccccc2)cs1 (stereo unspecified)	?	16µM*	nt	7%	-15	-29%
Cc1cc(-c2ccc(S(=O)(=O)N3CCN(c4ccc(Cl)cc4)CC3)s2)on1	?	-9%	0%	0%	nt	-11%
COc1ccc2c(c1)OC[C@H]1[C@H]2N2C(=O)c3ccc(F)cc3NC(=O)[C@@]2(C)[C@H]1c1ccccc1	18µM*	23µM*	nt	-16%	-54*	-24%
COc1ccc(Nc2ccnc(Nc3ccc(OC)cc3)n2)cc1	2.6µM*	2.6µM*	6%	?	-99*	-49%
CCCN(CCC)C(=O)Cn1c(=O)n(-c2cccc(C)c2)c(=O)c2c1c1cc(OC)ccc1n2C	15µM*	23µM*	-6%	1%	nt	-5%
COc1ccc2nc(Nc3sc4c(c3C(N)=O)CCCC4)sc2c1	16µM*	?	2%	?	-100*	-53%
Cc1cnc(C)c(-c2cccc3c2OC(CNC(=O)C2(c4ccc(Cl)cc4)CC2)C3)n1 (stereo unspecified)	-14%[9.04 µM]	21µM*	nt	nt	nt	nt
CCCN(C(=O)c1nn(-c2ccc(OC)cc2)c(=O)c2c1c1ccccc1n2C)c1ccc(CC)cc1	-17%	?	-5%	2%	nt	4%

Screening data: PubChem, National Center for Advancing Translational Sciences (NCATS)
